Our source for the binding signal values is article PMC7862700, “An all-to-all approach to the identification of sequence-specific readers for epigenetic DNA modifications on cytosine”.

What all share (test): DAPPL (digital affinity profiling via proximity ligation, sequencing); 10 mM Tris-HCl pH 7.5, 50 mM NaCl, 1 mM DTT, 4% glycerol, room temperature, 30 min; GST-TFs on glutathione beads, 16-mer random dsDNA library, 0.1% formaldehyde crosslink after washing; high values mean tight binding
What all share (settings): protein: recombinant; tags: N-terminal GST; dsDNA, one strand shown

In one assay the target is T1, FLI1 (Homo sapiens, UniProt Q01543 1-452).
T1 sequence: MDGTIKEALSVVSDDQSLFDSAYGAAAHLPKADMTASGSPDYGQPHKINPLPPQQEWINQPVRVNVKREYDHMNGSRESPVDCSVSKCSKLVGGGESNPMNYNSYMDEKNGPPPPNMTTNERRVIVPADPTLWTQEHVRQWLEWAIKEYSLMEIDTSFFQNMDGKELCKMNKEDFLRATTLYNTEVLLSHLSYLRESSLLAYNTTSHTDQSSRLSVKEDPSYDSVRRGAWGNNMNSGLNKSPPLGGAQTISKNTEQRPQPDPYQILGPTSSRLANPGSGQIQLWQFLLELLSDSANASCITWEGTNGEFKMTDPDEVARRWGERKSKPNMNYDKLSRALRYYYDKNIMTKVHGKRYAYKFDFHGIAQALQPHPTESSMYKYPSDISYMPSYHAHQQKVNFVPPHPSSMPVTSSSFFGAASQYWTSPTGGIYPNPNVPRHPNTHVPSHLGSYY
An outline of the steps:
(§1)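 Pools of DNA-barcoded human transcription factors, expressed in yeast as GST fusions on glutathione beads and combined with a tag-only sample, were incubated with 200 nmole of a 16-mer random double-stranded DNA library. Incubation took 30 min at room temperature in Tris/NaCl/DTT/glycerol buffer and was followed by washing, 0.1% formaldehyde crosslinking, proximity ligation (BsaI/T4 ligase, 1 h, 37 °C), PCR amplification and sequencing on an Illumina NextSeq500. Binding signal is the ratio of a hexamer's read frequency for a factor to its frequency for the tag-only sample.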

Another assay concerns the target T2, ELK1 (Homo sapiens, UniProt P19419 1-428).
T2 sequence: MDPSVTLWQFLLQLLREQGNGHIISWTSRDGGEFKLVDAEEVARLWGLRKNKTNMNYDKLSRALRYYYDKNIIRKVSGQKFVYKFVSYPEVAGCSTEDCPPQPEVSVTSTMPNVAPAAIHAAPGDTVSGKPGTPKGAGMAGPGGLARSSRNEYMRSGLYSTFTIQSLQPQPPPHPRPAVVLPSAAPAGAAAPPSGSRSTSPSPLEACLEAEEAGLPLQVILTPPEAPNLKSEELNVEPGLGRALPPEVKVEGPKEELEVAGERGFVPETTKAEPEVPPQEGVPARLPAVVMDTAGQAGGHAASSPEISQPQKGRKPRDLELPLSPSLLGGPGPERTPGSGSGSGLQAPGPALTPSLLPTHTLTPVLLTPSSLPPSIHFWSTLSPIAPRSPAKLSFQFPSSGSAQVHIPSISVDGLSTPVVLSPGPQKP
An outline of the steps: as §1

For a further assay, the target named is T3, GABPA (Homo sapiens, UniProt Q06546 1-454).
T3 sequence: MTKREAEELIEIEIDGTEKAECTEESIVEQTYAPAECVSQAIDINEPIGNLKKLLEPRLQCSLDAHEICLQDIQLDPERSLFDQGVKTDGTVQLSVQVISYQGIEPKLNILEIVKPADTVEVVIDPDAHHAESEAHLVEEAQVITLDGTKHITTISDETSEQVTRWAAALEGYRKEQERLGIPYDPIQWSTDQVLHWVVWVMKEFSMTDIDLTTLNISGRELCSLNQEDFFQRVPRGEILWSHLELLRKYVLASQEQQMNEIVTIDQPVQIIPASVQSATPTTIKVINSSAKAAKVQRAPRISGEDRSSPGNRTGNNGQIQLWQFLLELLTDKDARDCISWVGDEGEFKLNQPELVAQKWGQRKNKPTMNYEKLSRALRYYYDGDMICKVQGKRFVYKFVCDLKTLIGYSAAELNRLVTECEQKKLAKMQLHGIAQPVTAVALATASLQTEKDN
The essentials: as §1

The next assay deals with T4, ERG (Homo sapiens, UniProt P11308 1-479).
T4 sequence: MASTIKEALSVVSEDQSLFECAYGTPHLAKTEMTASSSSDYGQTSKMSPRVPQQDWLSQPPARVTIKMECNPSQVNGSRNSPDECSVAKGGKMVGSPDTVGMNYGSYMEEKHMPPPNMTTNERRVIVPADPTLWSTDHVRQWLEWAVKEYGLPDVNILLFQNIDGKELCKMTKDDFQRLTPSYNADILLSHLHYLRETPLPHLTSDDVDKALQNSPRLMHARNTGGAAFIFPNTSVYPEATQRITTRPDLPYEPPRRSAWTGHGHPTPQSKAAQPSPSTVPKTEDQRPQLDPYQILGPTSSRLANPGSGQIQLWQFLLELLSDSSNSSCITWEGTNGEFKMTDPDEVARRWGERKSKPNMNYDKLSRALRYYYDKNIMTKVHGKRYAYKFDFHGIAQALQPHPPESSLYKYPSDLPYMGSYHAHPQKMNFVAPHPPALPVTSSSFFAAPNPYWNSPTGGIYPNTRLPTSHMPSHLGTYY
An outline of the steps: as §1

In another assay the target is ELF1 (Homo sapiens, UniProt P32519 1-619). An outline of the steps: as §1
ELF1, sequence (P32519 whole entry): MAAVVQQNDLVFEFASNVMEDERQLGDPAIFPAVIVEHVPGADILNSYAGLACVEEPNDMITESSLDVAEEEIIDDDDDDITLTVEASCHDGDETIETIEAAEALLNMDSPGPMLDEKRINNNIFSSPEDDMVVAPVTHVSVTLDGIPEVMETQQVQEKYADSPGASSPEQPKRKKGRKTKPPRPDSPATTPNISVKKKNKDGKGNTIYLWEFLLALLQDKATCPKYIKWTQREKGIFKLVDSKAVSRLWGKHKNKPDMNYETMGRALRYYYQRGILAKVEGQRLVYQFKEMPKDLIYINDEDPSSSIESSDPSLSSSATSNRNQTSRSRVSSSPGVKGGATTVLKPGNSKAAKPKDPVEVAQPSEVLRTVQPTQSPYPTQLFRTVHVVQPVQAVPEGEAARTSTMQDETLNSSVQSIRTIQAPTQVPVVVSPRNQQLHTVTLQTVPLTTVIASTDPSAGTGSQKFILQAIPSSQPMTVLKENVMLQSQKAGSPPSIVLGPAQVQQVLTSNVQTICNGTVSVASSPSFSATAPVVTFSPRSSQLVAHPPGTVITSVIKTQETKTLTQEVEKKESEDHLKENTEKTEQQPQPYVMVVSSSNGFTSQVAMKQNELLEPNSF
The next assay concerns the target T5, EHF (Homo sapiens, UniProt Q9NZC4 1-300).
T5 sequence: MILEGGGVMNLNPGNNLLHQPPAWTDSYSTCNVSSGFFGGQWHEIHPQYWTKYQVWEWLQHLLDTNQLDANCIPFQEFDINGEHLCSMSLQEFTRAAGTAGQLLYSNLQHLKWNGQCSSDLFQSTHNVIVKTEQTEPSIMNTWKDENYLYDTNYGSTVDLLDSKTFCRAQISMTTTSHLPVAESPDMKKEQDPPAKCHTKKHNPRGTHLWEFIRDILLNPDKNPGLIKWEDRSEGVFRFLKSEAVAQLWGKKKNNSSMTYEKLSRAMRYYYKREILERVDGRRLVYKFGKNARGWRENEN
An outline of the steps:
as §1

A further assay concerns the target SPI1 (Homo sapiens, UniProt P17947 1-270). An outline of the steps:
as §1

Another assay deals with SPIB (Homo sapiens, UniProt Q01892 1-262). An outline of the steps: as §1
SPIB, sequence (Q01892 whole entry): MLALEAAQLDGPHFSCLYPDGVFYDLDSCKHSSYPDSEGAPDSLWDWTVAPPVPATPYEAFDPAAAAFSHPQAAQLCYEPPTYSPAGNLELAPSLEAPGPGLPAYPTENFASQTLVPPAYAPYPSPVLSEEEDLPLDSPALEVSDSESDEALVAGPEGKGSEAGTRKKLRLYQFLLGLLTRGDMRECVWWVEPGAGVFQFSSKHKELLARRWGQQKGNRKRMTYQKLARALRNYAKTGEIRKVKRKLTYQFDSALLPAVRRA
The target in the next assay is T6, FEV (Homo sapiens, UniProt Q99581 1-238).
T6 sequence: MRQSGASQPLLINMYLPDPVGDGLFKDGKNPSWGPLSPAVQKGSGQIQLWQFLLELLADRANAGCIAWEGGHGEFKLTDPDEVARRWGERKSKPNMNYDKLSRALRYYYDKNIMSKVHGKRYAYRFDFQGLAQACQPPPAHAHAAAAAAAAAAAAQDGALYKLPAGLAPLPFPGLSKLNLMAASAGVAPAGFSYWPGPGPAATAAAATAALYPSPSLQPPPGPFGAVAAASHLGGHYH
The essentials:
as §1

The target of the next assay is ETV5 (Homo sapiens, UniProt P41161 1-510). The essentials:
as §1

For the next assay, the target named is T7, SPIC (Homo sapiens, UniProt Q8N5J4 1-248).
T7 sequence: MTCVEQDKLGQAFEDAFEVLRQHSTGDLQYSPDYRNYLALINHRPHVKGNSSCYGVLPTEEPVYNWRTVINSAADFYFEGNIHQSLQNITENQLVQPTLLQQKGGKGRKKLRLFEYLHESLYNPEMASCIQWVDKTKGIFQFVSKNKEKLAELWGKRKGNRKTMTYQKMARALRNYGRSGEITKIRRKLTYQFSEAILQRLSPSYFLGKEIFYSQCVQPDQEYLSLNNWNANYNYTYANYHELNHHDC
An outline of the steps:
as §1

A further assay deals with ELF4 (Homo sapiens, UniProt Q99607 1-663). An outline of the steps:
as §1

The next assay concerns the target ETV1 (Homo sapiens, UniProt P50549 1-477). The essentials:
as §1

Another assay addresses T8, ERF (Homo sapiens, UniProt P50548 1-548).
T8 sequence: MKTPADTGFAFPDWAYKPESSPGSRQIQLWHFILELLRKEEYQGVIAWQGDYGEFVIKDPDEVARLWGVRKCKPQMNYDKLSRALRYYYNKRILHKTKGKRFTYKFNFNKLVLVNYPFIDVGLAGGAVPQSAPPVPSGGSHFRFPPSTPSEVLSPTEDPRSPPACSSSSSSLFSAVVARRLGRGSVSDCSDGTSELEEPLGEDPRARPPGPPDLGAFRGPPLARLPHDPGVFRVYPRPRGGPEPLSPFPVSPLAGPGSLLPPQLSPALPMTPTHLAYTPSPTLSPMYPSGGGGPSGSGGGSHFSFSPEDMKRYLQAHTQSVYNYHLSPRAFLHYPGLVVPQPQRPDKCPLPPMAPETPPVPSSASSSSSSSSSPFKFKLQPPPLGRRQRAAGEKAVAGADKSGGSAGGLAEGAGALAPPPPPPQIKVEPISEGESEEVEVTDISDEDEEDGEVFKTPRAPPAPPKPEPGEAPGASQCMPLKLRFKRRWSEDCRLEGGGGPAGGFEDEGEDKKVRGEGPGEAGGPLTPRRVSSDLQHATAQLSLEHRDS
The essentials:
as §1

A further assay concerns the target T9, ETV3L (Homo sapiens, UniProt Q6ZN32 1-361).
T9 sequence: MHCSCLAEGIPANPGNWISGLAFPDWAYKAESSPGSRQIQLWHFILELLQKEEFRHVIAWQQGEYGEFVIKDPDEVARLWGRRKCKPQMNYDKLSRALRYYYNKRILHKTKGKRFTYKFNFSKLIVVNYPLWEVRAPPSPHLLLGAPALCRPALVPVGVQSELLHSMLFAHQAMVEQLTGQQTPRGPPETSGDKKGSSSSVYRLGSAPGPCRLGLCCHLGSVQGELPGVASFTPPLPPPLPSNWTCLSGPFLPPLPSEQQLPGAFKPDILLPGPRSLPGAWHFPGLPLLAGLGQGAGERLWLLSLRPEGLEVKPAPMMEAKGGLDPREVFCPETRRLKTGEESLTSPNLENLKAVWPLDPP
An outline of the steps: as §1

For the next assay, the target named is T10, ETS2 (Homo sapiens, UniProt P15036 1-469).
T10 sequence: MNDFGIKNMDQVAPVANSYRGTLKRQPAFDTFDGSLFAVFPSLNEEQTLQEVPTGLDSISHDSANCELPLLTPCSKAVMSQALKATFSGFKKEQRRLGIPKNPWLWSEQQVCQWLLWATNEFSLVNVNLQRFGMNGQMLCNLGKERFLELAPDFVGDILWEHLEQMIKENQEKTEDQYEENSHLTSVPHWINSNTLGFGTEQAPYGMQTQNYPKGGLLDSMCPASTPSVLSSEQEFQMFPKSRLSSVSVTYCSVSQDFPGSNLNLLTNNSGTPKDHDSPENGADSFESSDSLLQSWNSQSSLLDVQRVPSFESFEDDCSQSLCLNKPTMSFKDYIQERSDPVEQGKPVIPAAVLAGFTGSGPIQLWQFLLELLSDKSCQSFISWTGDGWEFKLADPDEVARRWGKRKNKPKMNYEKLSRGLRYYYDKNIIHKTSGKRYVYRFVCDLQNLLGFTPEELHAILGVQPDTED
The essentials: as §1

A further assay concerns the target T11, ELF5 (Homo sapiens, UniProt Q9UKW6-2 1-255).
T11 sequence: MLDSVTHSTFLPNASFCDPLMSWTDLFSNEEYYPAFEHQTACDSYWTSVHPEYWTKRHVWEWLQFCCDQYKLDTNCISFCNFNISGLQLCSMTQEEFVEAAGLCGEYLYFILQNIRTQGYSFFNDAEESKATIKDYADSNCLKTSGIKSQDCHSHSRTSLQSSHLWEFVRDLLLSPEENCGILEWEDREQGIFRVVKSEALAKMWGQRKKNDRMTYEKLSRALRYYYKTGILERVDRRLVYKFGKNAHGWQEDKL
The essentials: as §1

The target in the next assay is T12, ETV3 (Homo sapiens, UniProt P41162-2 1-143).
T12 sequence: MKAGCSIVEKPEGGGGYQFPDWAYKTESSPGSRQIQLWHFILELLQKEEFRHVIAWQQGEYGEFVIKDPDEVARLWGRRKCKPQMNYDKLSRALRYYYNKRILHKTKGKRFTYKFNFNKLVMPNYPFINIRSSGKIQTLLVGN
An outline of the steps: as §1

Another assay addresses ETV6 (Homo sapiens, UniProt P41212 1-452). An outline of the steps:
as §1

ETV1, sequence (P50549 whole entry): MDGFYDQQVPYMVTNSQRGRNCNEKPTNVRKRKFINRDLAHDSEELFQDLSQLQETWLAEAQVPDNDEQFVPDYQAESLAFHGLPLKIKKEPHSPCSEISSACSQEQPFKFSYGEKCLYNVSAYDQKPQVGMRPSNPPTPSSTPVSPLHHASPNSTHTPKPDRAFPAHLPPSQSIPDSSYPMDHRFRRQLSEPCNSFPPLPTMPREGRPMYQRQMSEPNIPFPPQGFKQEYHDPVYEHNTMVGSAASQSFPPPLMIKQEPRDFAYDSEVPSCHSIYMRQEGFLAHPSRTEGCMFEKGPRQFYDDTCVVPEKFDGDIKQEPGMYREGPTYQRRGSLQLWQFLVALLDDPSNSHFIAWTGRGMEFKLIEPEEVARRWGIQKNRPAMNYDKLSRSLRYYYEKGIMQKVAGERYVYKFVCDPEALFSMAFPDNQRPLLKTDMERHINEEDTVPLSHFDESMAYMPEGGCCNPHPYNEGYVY
ETV6, sequence (P41212 whole entry): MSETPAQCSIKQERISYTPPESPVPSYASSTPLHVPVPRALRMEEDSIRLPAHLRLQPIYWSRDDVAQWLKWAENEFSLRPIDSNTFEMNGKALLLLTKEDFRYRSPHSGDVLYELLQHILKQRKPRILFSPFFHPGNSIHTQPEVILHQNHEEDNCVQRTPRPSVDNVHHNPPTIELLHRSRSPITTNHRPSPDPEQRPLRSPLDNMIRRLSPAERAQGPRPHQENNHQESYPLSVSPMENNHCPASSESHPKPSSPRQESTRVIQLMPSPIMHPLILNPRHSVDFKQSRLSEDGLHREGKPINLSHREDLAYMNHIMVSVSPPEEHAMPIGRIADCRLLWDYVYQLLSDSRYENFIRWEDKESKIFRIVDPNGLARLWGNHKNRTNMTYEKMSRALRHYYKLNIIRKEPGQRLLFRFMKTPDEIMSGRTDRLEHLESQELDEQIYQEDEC
ETV5, sequence (P41161 whole entry): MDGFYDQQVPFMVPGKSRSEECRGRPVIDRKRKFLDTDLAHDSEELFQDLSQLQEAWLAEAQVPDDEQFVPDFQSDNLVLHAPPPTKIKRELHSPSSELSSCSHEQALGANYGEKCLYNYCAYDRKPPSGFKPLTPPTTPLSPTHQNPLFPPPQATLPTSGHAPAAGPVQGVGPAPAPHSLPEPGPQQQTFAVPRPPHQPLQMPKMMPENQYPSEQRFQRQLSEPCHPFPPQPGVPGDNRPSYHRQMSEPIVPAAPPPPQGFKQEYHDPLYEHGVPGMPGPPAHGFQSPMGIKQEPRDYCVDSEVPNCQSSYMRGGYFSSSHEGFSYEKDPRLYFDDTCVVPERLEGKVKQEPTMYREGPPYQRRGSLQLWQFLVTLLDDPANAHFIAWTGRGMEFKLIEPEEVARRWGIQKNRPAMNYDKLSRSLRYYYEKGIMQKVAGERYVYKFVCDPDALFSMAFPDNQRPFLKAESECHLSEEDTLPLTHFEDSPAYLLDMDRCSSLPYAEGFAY
ELF4, sequence (Q99607 whole entry): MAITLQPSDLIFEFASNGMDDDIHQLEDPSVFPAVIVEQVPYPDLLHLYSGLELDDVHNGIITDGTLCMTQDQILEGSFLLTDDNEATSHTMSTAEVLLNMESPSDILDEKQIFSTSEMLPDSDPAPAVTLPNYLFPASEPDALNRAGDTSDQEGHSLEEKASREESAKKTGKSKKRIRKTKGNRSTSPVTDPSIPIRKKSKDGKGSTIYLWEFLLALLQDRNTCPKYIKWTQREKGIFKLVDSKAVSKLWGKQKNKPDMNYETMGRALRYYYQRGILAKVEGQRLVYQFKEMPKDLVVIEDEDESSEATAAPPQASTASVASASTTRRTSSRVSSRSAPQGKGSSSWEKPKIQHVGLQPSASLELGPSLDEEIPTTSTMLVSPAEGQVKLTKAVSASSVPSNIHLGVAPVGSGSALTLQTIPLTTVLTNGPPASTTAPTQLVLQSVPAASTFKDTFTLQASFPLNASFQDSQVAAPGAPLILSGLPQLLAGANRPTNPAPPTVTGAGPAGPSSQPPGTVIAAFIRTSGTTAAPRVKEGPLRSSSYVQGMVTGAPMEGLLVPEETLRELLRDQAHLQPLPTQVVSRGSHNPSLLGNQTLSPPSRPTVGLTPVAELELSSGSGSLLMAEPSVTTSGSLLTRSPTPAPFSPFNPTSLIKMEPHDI

In the case of AACTGA, the binding signal with FLI1 was 1.07 fold enrichment (6-mer frequency, TF over GST control); with ELK1, 1.08 fold enrichment (6-mer frequency, TF over GST control); in the assay with GABPA it was 1.08 fold enrichment (6-mer frequency, TF over GST control); with ERG, 1.11 fold enrichment (6-mer frequency, TF over GST control); with ELF1 it was 1.13 fold enrichment (6-mer frequency, TF over GST control); in the assay with EHF it was 1.1 fold enrichment (6-mer frequency, TF over GST control). The binding signal with SPI1 was 1.13 fold enrichment (6-mer frequency, TF over GST control); with SPIB, 1.15 fold enrichment (6-mer frequency, TF over GST control); in the assay with FEV it was 1.15 fold enrichment (6-mer frequency, TF over GST control); in the assay with ETV5, 1.11 fold enrichment (6-mer frequency, TF over GST control); in the assay with SPIC, 1.37 fold enrichment (6-mer frequency, TF over GST control); in the assay with ELF4, 1.05 fold enrichment (6-mer frequency, TF over GST control). The binding signal with ETV1 was 1.16 fold enrichment (6-mer frequency, TF over GST control); in the assay with ERF, 1.08 fold enrichment (6-mer frequency, TF over GST control); with ETV3L, 1.09 fold enrichment (6-mer frequency, TF over GST control); with ETS2 it was 1.16 fold enrichment (6-mer frequency, TF over GST control); in the assay with ELF5, 1.01 fold enrichment (6-mer frequency, TF over GST control); with ETV3, 1.06 fold enrichment (6-mer frequency, TF over GST control). The binding signal with ETV6 was 1.1 fold enrichment (6-mer frequency, TF over GST control).
